From the supplement of paper PMC10849652
Of roughly 7,900 targets only a part is listed; those with a hit were picked by preference. About 0.6% of all pairs of compound and target were hits. Values without a mark were called inactive.

How the values were obtained:
Assay in all cases: log2 fold change, soluble protein after heating vs DMSO (PISA); higher = thermal stabilisation; K562 cells, 10 uM, 30 min; active = over 0.2 and 3.5 SD of the protein, either way, in both replicates (recomputed)
IRAK-1-4 Inhibitor I = compound: C1COCCN1CCN2C3=CC=CC=C3N=C2NC(=O)C4=CC(=CC=C4)[N+](=O)[O-] [IRAK-1-4 Inhibitor I]
Summary of the method: (§1)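 Thermal stability values are relative to control samples and come from duplicates. They are expressed as log2 fold changes. For measurement, K562 cells (2×10^6 cells/mL) received 10 μM compound for 30 min, and aliquots were heated for 3 min over 48°C-58°C, pooled, and extracted at 4°C in PBS with 0.5% NP-40. Soluble protein, the supernatant after 21,000xg for 90 min, was quantified by TMTpro 16plex LC-MS/MS with equalised channel sums.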

ibrutinib = compound: C=CC(=O)N1CCC[C@@H](n2nc(-c3ccc(Oc4ccccc4)cc3)c3c(N)ncnc32)C1 [ibrutinib]
Summary of the method: as §1

[1] = compound: CC(=O)c1cnc2ccc(-c3cc(Cl)c(O)c(Cl)c3)nc2c1N[C@H]1CC[C@H](CN(C)C)CC1
Summary of the method: as §1

ralimetinib = compound: CC(C)(C)Cn1c(N)nc2ccc(-c3[nH]c(C(C)(C)C)nc3-c3ccc(F)cc3)nc21 [ralimetinib]
Summary of the method: as §1

[2] = compound: CC(C)(O)CC(=O)NCCn1ccc2ncnc(Nc3ccc(Oc4cccc(C(F)(F)F)c4)c(Cl)c3)c21
Summary of the method: as §1

[3] = compound: CC(C)C1=C2N=C(C=C(N2N=C1)NCC3=CC=CC=C3)NCCCCCCN
Summary of the method: as §1

[4] = compound: CC(C)C[C@@H](C=O)NC(=O)[C@H](CC(C)C)NC(=O)[C@H](CC(C)C)NC(=O)OCc1ccccc1
Summary of the method: as §1

pinometostat = compound: CC(C)N(C[C@H]1O[C@@H](n2cnc3c(N)ncnc32)[C@H](O)[C@@H]1O)[C@H]1C[C@@H](CCc2nc3cc(C(C)(C)C)ccc3[nH]2)C1 [pinometostat]
Summary of the method: as §1

[5] = compound: CC1=C(C(CC(=O)N1)C2=CC=C(C=C2)C(F)(F)F)C(=O)NC3=C(C=C4C(=C3)C=NN4)F
Summary of the method: as §1

[6] = compound: CC1=C(C2=C(C=C1)C(=O)C3=CC=CC=C3N2CCCN)C
Summary of the method: as §1

[7] = compound: CC1=C(C=C(C=C1)NC(=O)C2=CC(=CC=C2)C(C)(C)C#N)NC3=CC4=C(C=C3)N=CN(C4=O)C
Summary of the method: as §1

[8] = compound: CC1=C(C=C(C=C1)NC(=O)C2=CC(=CC=C2)N(C)C)NC(=O)C3=CC=C(C=C3)O
Summary of the method: as §1

[9] = compound: CC1=CC=C(C=C1)SC2=C3C=C(SC3=CN=C2)C(=O)N
Summary of the method: as §1

[10] = compound: CC1=NC(=CC=C1)C2=C(N=C(N2)C(C)(C)C)C3=CC4=NC=CN=C4C=C3
Summary of the method: as §1

Nexturastat A = compound: CCCCN(Cc1ccc(C(=O)NO)cc1)C(=O)Nc1ccccc1 [Nexturastat A]
Summary of the method: as §1

vemurafenib = compound: CCCS(=O)(=O)Nc1ccc(F)c(C(=O)c2c[nH]c3ncc(-c4ccc(Cl)cc4)cc23)c1F [vemurafenib]
Summary of the method: as §1

[11] = compound: CCCS(=O)(=O)Nc1ccc(F)c(C(=O)c2c[nH]c3ncc(Cl)cc23)c1F
Summary of the method: as §1

[12] = compound: CCCc1cc(C)[nH]c(=O)c1CNC(=O)c1cc(-c2ccnc(N3CCN(C)CC3)c2)cc2c1cnn2C(C)C
Summary of the method: as §1

givinostat = compound: CCN(CC)Cc1ccc2cc(COC(=O)Nc3ccc(C(=O)NO)cc3)ccc2c1 [givinostat]
Summary of the method: as §1

barasertib = compound: CCN(CCCOc1ccc2c(Nc3cc(CC(=O)Nc4cccc(F)c4)[nH]n3)ncnc2c1)CCOP(=O)(O)O [barasertib]
Summary of the method: as §1

UniProt P13498, sequence (P13498 whole entry, looked up): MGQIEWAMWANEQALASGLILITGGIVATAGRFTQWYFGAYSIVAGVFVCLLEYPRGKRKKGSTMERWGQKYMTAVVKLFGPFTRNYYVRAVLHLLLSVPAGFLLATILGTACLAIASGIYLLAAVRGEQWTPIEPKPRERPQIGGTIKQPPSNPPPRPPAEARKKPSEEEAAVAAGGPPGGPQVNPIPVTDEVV
UniProt Q13409, sequence (Q13409 whole entry, looked up): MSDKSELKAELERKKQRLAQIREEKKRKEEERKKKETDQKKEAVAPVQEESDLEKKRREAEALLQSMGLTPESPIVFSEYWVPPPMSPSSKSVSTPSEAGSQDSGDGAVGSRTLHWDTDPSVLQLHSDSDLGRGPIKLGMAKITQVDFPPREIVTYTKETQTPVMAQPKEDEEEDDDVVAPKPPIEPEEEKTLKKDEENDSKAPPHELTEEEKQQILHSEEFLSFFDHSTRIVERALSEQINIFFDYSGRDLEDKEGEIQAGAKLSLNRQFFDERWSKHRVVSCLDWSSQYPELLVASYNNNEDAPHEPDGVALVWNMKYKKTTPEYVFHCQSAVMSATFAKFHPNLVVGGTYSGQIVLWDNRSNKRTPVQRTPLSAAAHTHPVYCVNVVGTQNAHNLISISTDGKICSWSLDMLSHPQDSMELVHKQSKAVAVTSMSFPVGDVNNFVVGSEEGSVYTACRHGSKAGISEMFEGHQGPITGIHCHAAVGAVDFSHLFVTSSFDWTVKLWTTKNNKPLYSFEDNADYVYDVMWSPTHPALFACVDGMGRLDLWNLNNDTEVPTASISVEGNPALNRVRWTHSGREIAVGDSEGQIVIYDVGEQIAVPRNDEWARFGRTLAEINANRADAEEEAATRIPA
UniProt Q9NRY5, sequence (Q9NRY5 whole entry, looked up): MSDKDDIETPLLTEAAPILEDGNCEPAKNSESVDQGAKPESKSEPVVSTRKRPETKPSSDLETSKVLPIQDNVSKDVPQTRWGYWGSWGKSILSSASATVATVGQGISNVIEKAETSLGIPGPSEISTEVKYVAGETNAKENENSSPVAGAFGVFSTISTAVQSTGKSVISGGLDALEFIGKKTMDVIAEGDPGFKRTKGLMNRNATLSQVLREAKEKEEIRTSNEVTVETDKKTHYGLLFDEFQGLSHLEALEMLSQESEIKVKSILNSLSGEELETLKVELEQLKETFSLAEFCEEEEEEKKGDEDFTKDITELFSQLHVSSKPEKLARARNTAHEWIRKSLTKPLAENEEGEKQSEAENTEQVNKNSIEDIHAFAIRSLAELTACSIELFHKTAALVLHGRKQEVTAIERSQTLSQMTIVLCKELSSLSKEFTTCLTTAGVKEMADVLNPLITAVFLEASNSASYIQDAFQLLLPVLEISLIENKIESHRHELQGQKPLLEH
UniProt Q5NDL2, sequence (Q5NDL2 whole entry, looked up): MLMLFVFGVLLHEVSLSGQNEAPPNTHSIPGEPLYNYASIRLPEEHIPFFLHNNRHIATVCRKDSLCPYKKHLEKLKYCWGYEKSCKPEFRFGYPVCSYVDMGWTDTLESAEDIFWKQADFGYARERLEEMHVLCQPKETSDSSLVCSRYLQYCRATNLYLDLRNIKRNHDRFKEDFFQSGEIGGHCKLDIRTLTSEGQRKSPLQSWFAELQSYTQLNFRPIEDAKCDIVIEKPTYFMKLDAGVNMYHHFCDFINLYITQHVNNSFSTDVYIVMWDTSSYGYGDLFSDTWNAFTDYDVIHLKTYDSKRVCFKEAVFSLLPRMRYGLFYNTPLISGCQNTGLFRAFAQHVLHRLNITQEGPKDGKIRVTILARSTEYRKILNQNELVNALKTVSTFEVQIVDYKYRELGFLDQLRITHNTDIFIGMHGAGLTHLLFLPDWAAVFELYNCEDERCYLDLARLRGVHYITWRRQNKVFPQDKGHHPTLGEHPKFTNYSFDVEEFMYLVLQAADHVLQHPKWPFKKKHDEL
UniProt Q8NBI2, sequence (Q8NBI2 whole entry, looked up): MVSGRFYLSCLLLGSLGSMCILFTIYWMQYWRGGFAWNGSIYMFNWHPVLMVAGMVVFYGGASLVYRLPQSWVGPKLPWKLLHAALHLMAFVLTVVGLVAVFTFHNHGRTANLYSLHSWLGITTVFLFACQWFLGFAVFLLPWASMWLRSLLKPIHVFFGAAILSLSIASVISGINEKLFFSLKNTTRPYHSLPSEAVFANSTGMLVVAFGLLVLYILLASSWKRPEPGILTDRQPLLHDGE
UniProt Q6P3W2, sequence (Q6P3W2 whole entry, looked up): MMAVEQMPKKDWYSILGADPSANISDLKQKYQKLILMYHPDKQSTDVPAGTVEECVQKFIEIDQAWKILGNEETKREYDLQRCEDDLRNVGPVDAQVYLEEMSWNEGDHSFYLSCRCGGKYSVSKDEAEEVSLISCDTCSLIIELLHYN
UniProt O75477, sequence (O75477 whole entry, looked up): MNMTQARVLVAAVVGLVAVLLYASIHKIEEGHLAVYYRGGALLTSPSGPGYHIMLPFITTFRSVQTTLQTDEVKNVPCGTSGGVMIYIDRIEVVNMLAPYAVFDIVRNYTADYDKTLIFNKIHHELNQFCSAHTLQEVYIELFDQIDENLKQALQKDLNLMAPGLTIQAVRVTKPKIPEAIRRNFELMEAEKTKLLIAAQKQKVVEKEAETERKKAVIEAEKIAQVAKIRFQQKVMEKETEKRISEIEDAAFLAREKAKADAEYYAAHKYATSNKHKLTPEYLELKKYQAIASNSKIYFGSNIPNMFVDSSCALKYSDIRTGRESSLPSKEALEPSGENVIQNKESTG
UniProt Q07973, sequence (Q07973 whole entry, looked up): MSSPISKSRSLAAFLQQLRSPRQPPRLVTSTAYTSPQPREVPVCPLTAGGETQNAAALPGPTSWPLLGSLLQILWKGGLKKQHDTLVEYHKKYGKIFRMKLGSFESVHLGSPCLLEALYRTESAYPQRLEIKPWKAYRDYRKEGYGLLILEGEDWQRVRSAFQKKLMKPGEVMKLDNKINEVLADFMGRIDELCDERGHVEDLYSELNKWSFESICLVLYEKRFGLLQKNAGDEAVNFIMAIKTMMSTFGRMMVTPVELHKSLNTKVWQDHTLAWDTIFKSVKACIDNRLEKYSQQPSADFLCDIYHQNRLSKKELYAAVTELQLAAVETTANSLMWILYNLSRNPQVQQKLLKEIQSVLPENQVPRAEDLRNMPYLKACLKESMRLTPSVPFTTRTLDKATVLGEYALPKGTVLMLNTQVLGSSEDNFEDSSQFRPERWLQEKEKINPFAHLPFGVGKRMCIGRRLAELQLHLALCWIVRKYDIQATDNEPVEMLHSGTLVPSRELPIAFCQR
UniProt O43432, sequence (O43432 whole entry, looked up): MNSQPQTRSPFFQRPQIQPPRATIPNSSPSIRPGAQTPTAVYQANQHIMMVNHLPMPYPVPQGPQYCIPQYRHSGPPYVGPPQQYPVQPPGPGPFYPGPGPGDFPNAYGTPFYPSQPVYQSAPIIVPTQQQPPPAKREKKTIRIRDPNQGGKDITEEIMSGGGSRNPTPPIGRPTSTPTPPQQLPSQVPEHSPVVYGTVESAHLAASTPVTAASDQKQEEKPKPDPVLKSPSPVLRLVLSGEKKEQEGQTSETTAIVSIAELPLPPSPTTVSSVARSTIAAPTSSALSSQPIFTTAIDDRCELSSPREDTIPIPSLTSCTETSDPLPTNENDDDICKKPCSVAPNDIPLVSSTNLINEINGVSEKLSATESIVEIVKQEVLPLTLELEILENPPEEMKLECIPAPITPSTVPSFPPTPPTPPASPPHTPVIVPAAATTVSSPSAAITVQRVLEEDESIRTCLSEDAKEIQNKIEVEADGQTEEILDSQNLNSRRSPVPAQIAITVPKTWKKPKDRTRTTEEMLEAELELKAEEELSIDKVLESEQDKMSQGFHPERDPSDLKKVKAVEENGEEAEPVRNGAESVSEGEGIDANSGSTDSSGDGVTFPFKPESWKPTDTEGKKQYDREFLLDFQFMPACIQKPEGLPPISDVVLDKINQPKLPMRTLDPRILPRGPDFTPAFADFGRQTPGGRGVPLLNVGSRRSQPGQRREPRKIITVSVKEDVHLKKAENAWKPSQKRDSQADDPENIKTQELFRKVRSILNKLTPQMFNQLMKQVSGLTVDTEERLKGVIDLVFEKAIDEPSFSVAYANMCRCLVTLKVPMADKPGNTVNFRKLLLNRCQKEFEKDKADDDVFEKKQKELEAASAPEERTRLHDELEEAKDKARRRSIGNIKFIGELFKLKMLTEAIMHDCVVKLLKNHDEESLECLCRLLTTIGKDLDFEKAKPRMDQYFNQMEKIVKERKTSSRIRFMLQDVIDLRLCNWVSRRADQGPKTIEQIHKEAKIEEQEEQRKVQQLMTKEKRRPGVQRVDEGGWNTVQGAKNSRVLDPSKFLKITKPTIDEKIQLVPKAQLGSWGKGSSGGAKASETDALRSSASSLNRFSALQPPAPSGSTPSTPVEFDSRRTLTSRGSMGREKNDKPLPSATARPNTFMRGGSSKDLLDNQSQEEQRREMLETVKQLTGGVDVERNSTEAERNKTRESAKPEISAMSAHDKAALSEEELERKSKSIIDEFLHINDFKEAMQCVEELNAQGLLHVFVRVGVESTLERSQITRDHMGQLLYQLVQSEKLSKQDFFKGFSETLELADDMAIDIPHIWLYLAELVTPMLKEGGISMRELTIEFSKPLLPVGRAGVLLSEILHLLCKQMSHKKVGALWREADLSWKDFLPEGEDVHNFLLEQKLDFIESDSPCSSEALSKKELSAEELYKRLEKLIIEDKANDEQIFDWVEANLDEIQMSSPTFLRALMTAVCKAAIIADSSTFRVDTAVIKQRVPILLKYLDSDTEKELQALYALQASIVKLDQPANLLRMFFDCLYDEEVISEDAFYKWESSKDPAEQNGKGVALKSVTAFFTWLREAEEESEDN
UniProt Q86YN1, sequence (Q86YN1 whole entry, looked up): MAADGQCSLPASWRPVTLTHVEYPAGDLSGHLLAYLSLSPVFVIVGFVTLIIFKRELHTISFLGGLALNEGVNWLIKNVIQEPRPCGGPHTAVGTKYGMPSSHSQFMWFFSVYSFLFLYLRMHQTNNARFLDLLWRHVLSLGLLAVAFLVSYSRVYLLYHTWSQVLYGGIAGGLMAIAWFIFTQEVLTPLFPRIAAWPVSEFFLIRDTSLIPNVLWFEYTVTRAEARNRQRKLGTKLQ

Row | Target | log2 fold change (IRAK-1-4 Inhibitor I) | log2 fold change (ibrutinib) | log2 fold change [1] | log2 fold change (ralimetinib) | log2 fold change [2] | log2 fold change [3] | log2 fold change [4] | log2 fold change (pinometostat) | log2 fold change [5] | log2 fold change [6] | log2 fold change [7] | log2 fold change [8] | log2 fold change [9] | log2 fold change [10] | log2 fold change (Nexturastat A) | log2 fold change (vemurafenib) | log2 fold change [11] | log2 fold change [12] | log2 fold change (givinostat) | log2 fold change (barasertib)
1 | CYBA (UniProt P13498) | 0.044 | 0.024 | -0.024 | -0.041 | -0.152 | -0.43 (active) | 0.121 | -0.036 | -0.018 | -0.026 | -0.017 | 0.025 | 0.041 | -0.02 | -0.033 | 0 | 0.008 | -0.028 | 0.007 | -0.033
2 | CYP24A1 (UniProt Q07973) | -0.162 | -0.044 | 0.187 | 0.412 |  | 0.069 | 0.31 | 0.276 | 0.083 | -0.089 |  | 0.051 | -0.039 | -0.306 |  | -0.198 | -0.057 | -0.183 | 0.233 | -0.146
3 | ERLIN1 (UniProt O75477) | -0.073 | -0.06 | 0.105 | 0.054 | -0.018 | -0.269 (active) | -0.007 | 0.098 | 0.012 | 0.068 | 0.011 | -0.018 | 0.028 | -0.01 | 0.031 | -0.02 | 0.014 | 0.065 | 0.014 | 0.028
4 | DYNC1I2 isoform 2 (UniProt Q13409) | 0.012 | 0.126 | 0.106 | 0.055 | -0.133 | -0.105 | 0.154 | 0.023 |  | -0.05 | 0.006 | -0.054 | -0.179 | 0.061 | 0.047 |  | 0.018 | 0.271 | 0.044 | 0.015
5 | DNAJC24 (UniProt Q6P3W2) | -0.035 | 0.011 |  | 0.058 | 0.026 | -0.037 | 0.058 | -0.019 | 0.062 | -0.023 | -0.024 | 0.368 | 0.104 | 0.008 | -0.208 | 0.008 | -0.034 | 0.027 | 0.07 | 0.008
6 | EIF4G3 isoform 3 (UniProt O43432) | 0.012 | 0 | -0.074 | -0.003 |  | -0.079 | 0.017 | 0.079 | -0.227 | 0.03 | -0.024 | 0.01 | 0 | -0.015 |  | 0.047 | 0.002 | 0.067 | 0.08 | 0.059
7 | EOGT (UniProt Q5NDL2) | -0.002 | 0.005 | 0.006 | -0.036 | 0.016 | -0.024 | 0.026 | 0.075 | 0.002 | 0.003 | -0.043 | -0.073 | -0.088 | -0.052 | 0.033 | -0.05 | -0.098 | -0.043 | 0.02 | -0.026
8 | CYB561A3 isoform 2 (UniProt Q8NBI2) | 0.024 | 0.014 | 0.033 | -0.026 |  | -0.164 | -0.019 | -0.054 | -0.069 | -0.027 | 0.051 | 0.025 | -0.074 | 0.02 |  |  | 0.059 | -0.086 | 0.033 | -0.057
9 | DNAH5 (UniProt Q8TE73) | 0.074 | 0.039 |  | 0.004 | 0.031 | -0.09 | 0.009 | 0.055 | -0.023 | 0.106 | -0.047 | 0 | 0.431 (active) | -0.036 | -0.021 | -0.077 | 0.014 | -0.044 | 0.012 | 0.03
10 | DPYSL2 (UniProt Q16555) | -0.003 | 0.092 | 0.024 |  | 0.092 | 0.066 |  | 0.009 | -0.007 | 0.01 | -0.056 |  | 0.03 | 0.033 | -0.176 | -0.056 | -0.002 | -0.065 | 0.03 | 0
11 | DBN1 isoform 3 (UniProt Q16643) | -0.06 | 0.099 | 0.061 | 0.072 | 0.151 | 0.047 | -0.02 | -0.005 | 0.05 | -0.091 | -0.079 | 0.045 | 0.016 | -0.002 | 0.104 | 0.075 | 0.032 | -0.062 | -0.026 | -0.038
12 | CTNNB1 (UniProt P35222) | -0.028 | -0.116 | 0.263 | -0.045 | -0.056 | -0.007 | 0.081 | -0.021 | -0.057 | 0.003 | -0.118 | -0.018 | 0.09 | -0.028 | 0.172 | -0.22 | -0.002 | -0.134 | 0.129 | 0.04
13 | CUX1 isoform 2 (UniProt Q13948) | 0.042 | 0.017 | -0.032 | 0.036 | -0.101 | 0.045 | 0.042 | 0.055 | 0.013 | 0.049 | -0.07 | 0.007 | -0.003 | -0.031 | 0.051 | 0.074 | 0.077 | -0.011 | -0.049 | 0.038
14 | FAM193B (UniProt Q96PV7) | -0.049 | -0.266 | -0.03 |  | -0.05 |  |  | 0.112 |  | -0.181 | -0.16 |  | -0.114 | -0.034 | 0.054 | -0.114 | 0.005 |  |  | 0.045
15 | DOLPP1 (UniProt Q86YN1) | 0.008 | -0.017 | -0.19 | -0.128 |  | -0.045 | -0.154 | -0.056 | 0.016 | 0.036 |  | 0.012 | -0.094 | 0.026 |  | -0.057 | -0.042 | -0.018 | -0.027 | 0.057
16 | FAM114A2 (UniProt Q9NRY5) | 0.038 | -0.03 | 0.013 | -0.017 | -0.135 | -0.201 | 0.004 | 0.005 | -0.01 | -0.059 | 0.007 | 0.03 | 0.038 | 0.022 | -0.053 | 0.001 | 0.061 | -0.058 | -0.017 | 0.01
17 | EIF3J isoform 2 (UniProt O75822) | 0.052 | 0.014 | -0.071 |  | -0.05 | 0.036 |  | -0.018 | 0.046 | 0.107 | -0.1 |  | 0.032 | -0.02 | 0.048 | -0.17 | -0.062 | -0.613 | -0.129 | -0.071
